Bioassay records (PubChem)
Only some compounds are listed: those with a hit (about 3.2% of all), similar ones and a draw of the others.
PGC1a acetyl inh: inhibitors of PGC1a acetylation signal, primary screen, cell-based, U2OS, AlphaScreen, inhibitor mode. AlphaScreen anti-acetyl-lysine; with virally co-expressed GCN5 acetyltransferase. inhibition, % at 15.6 µM. 350,000 compounds, 0.17% hits. AID 651687, 2012;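 active means every replicate shows inhibition of at least 40%; inconclusive means mean inhibition at least 40% but some replicate below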;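 further: 0% = neutral control wells and 100% = positive control wells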
ERAP1 HTS inh: human ERAP1 aminopeptidase inhibitors, primary screen, biochemical, single point, plate reader. recombinant ERAP1, Leu-AMC fluorescence, 60 min. inhibition, % at 10.7 µM. 340,000 compounds, 0.15% hits;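 active means mean replicate inhibition of at least 30%, or all replicates individually reaching that 30% level; inactive means mean below 30% and not every replicate reaching it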;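 further: 0% = neutral control wells and 100% = L-leucinethiol positive control wells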
CaV13 ICDI inh: Primary screen for inhibitors of IQ motif and Ca2+-dependent inactivation inhibitor domain binding in CACNA1D, Förster resonance energy transfer in living cells, …; 340,000 compounds, 0.098% hits; HEK cells, CFP/YFP FRET ICDI-IQ, plate reader, 10 min; percent FRET-ratio fall versus neutral wells; AID 743397; inhibition, % at 12.3 µM;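 active means mean replicate inhibition of at least 30% and at least 1% of replicates passing that level; inconclusive means only one of the two criteria is met; inactive means neither criterion is met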;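 further: 0% = median of the neutral control wells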
DENV2 CPE: inhibitors of DENV2 cytopathic effect, primary screen, cell-based, plate reader, single concentration; DENV2-infected cells, cytopathic effect rescue; AID 651640, 2012; CPE inhibition, % at 9.99 µM; 350,000 compounds, 1.7% hits; in the data active means CPE inhibition above about 20%, passing the limit was not always enough; inconclusive means no clear call, values can overlap the other calls; tested in BHK-21 cells;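 further: 0% = median of neutral control wells and 100% = median of positive control wells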
GSIS activator: GLuc luminescence reporter in INS-1E cells, primary screen for activators of glucose-dependent secretion of insulin; activation, % at 16.6 µM; INS-1E GLuc reporter insulin secretion, 2-3 h; AID 743287, 2014; 370,000 compounds, 0.61% hits;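 active means lowest replicate activation of at least 40%, so every replicate reaches that level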;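 further: 0% = median of neutral control wells and 100% = median of IBMX positive control wells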
Ecoli rRNA inh: reduced GFP signal of wild-type E. coli, primary screen, bacterial rRNA inhibitor project, GFP/RFP fluorescence, OD600, single point. E. coli WT GFP vs humanized-ribosome RFP mutants, 24 h; stronger effect = lower value; DMSO median 0, no signal -100. GFP signal change (wild-type ribosome), % (no concentration beside the values). 350,000 compounds, 1.6% hits. AID 720706, 2013;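 active means significant combined selectivity score with lowered wild-type GFP, culture density cut under 30%, mutant RFP and density less affected; inactive means any of these conditions unmet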
AID977621: growth inhibition of wild-type GFP E. coli, dose response, H69 mutant RFP, cherry-pick | shares compounds with Ecoli rRNA inh | E. coli wild-type GFP strain growth, fluorescence, 24 h | activity change, negative = inhibition at 50 µM | 1,900 tested, under 10 active;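 active means Wild-type ribosome reporter drop at least double the humanized mutant ribosome reporter drop, growth loss under a set limit; inconclusive means no clear call, values can overlap the other calls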;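 further: wild-type GFP and H69 mutant RFP strains grown together 50/50 in each well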
AID977628: E. coli growth inhibition, wild-type GFP versus h24 humanized RFP strain, dose response, h24 mutant RFP vs wild-type GFP, cherry-pick | AID 977628, 2014 | 1,900 tested, under 10 active | activity change, negative = inhibition at 50 µM | E. coli WT GFP strain growth, fluorescence, 24 h | shares compounds with Ecoli rRNA inh;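 active means compound lowering the normal-ribosome reporter at least twice as much as the humanized-ribosome reporter, growth loss under a set limit; inconclusive means no clear call, values can overlap the other calls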;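 further: wild-type GFP and h24 humanized RFP strains co-cultured 1 to 1 per well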
Active calls of the source: *; ? = inconclusive; . = no result given.

SMILES	PGC1a acetyl inh	ERAP1 HTS inh	CaV13 ICDI inh	DENV2 CPE	GSIS activator	Ecoli rRNA inh	AID977621	AID977628
COc1ccc(-n2ccnc2SCC(=O)NCc2ccccc2)c(OC)c1	-3.6	3.3	-2.2	-6.5	14.9	-24.9*	5.42	.
C=CCN(CC=C)C(=O)c1ccc2nc(Cc3ccc(OC)c(OC)c3)oc2c1	5.4	-2.1	-18.6	-0.1	-6.6	-32.9*	.	?
O=C(Nc1ccc(C(=O)N2CCOCC2)cc1)C1CCCC1	9.3	-6.3	-5.4	12.4	-2.3	-4.4*	3.37	8.33
CCN1C(=O)C(CC(=O)Nc2ccc(F)cc2)N(CCCN2CCN(c3ccc(F)cc3)CC2)C1=S (stereo unspecified)	.	-2.5	-7.2	-6.9	-32.4	-52.9*	-4.84	?
C[C@@H]1CN([C@H](C)CO)C(=O)c2cccc(NC(=O)Nc3ccc4c(c3)OCO4)c2O[C@@H]1CN(C)C(=O)NC1CCCCC1	8.1	-2.0	.	14.1	-2.5	-5.0	.	.
COCC(=O)Nc1ccc2c(c1)C(=O)N(C)C[C@H](OC)[C@@H](C)CN(C(C)=O)[C@H](C)CO2	-4.6	-4.0	.	3.7	5.5	4.4	.	.
CCCCC(OC(=O)c1ccco1)C(=O)NCc1ccc(C)cc1 (stereo unspecified)	.	-2.2	-4.5	-1.7	17.0	2.8	.	.
O=C1CCCc2ccccc2N1Cc1ccccc1	.	-2.4	-3.0	7.7	24.0	-27.8*	-7.87	-11.9
CCCNC(=O)N1C[C@@H](C)[C@@H](OC)CN(C)C(=O)c2cc(NC(C)=O)ccc2OC[C@@H]1C	12.0	-1.4	.	-10.9	13.3	4.9	.	.
NS(=O)(=O)c1cccc(NC(=O)COc2ncnc3c2cnn3-c2ccccc2)c1	6.0	4.2	-4.1	.	4.3	-19.5*	?	.
Cc1noc(C)c1NC(=O)Nc1ccc2c(c1)C(=O)N([C@H](C)CO)C[C@H](C)[C@@H](CN(C)C(=O)Nc1ccc3c(c1)OCO3)OCCCC[C@H](C)O2	-5.1	-0.2	.	-5.5	10.0	-2.8	-7.71	?
O=c1c2ccccc2cnn1Cc1n[nH]c(=S)n1C1CC2CCC1C2 (stereo unspecified)	.	2.2	2.3	-4.7	-10.3	-19.9*	-3.46	.
O=[N+]([O-])c1ccccc1CN1CCN(S(=O)(=O)c2ccccc2)CC1	-5.1	3.0	2.9	7.2	-14.3	-24.8*	?	?
Cc1cc(Br)c2nc(-c3ccc(Cl)cc3)c(Cc3cccc(Cl)c3)n2c1	.	.	-7.7	6.7	-5.6	-18.9*	?	?
C/C=C/c1ccc2c(c1)[C@@H]1[C@@H](CCN1S(=O)(=O)c1ccccc1OC)[C@H](CO)N2C	.	.	.	.	2.4	-21.3*	.	?
C[C@H]1CN([C@@H](C)CO)C(=O)Cc2cc(NC(=O)Cn3cnnn3)ccc2O[C@@H]1CN(C)Cc1ccc(C(=O)Nc2ccccc2N)cc1	-4.4	2.5	.	-4.6	8.9	-1.9	.	.
CCc1ccc2[nH]c(C(=O)Nc3ccc4c(c3)OCO4)cc2c1	.	-3.5	3.9	6.9	-9.6	-26.0*	-12.7	?
COc1ccc(-c2nnc(COc3ccc(Br)cc3C)o2)cc1	-5.6	-2.4	-20.3	0.6	-8.8	-18.6*	?	?
Cc1ccc(C(=O)Nc2cccc(N(C)S(C)(=O)=O)c2)cc1S(=O)(=O)Nc1ccccc1	-6.5	-2.2	-6.6	1.8	-18.1	-19.6*	?	.
O=C(C[C@H]1C[C@H]2c3cc(NC(=O)NC4CCCC4)ccc3O[C@H]2[C@@H](CO)O1)NCc1cc(F)ccc1F	2.6	.	.	-4.9	2.7	-1.3	.	.
COc1ccc(OC)c(Nc2nc(N)c([N+](=O)[O-])c(N3CCOCC3)n2)c1	7.3	2.2	-1.4	-3.6	8.9	-31.0*	?	.
Fc1ccc(-c2cn(-c3ccccc3)c3[n+]2CCS3)cc1	.	-4.7	-4.5	-6.6	-35.6	11.6	.	.
